From PubChem BioAssay AID1159580 (chemical genetic matrix, 2015)
“And” between values parts separate entries of the source, which are not always exact repeats. Equal values may be shown once. Screen size: about 5,500 compounds; about 2,000 (36%) were called active. Not shown: some 18% with an inconclusive outcome. Rule as the data show it: active = normalized growth mostly below about 0.91 (no sharp cut-off); inconclusive = no clear call, values can overlap the other calls; inactive = mostly above about 0.92. The list shows a part of the results.

Assay: chemical genetic growth profiling, strain panel (AID 1159580);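 also: tested at 20 µM; growth read once vehicle control cultures reached saturation at 30 °C; 1 = growth at the plate median or of vehicle wells; lower values mean less growth of the strain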
Settings: S. cerevisiae deletion strains, growth OD

Measured: normalized growth

COc1ccc2cc(CCC(C)=O)ccc2c1
inactive: locus YAL013W, strain DEP1, stronger effect = lower value 0.952 | locus YAL021C, strain ccr4, stronger effect = lower value 0.986 | locus YAL026C, strain drs2, stronger effect = lower value 0.996 | locus YAL030W, strain snc1, stronger effect = lower value 0.992 | locus YBL061C, strain skt5, stronger effect = lower value 0.981 | locus YBR009C, strain hhf1, stronger effect = lower value 0.989 | locus YBR021W, strain FUR4, stronger effect = lower value 0.947 | locus YBR023C, strain chs3, stronger effect = lower value 0.977 | locus YBR171W, strain sec66, stronger effect = lower value 0.985 | locus YBR229C, strain ROT2, stronger effect = lower value 0.919 | locus YBR231C, strain swc5, stronger effect = lower value 0.996 | locus YBR279W, strain paf1, stronger effect = lower value 0.993 | locus YCL011C, strain gbp2, stronger effect = lower value 0.983 | locus YCL016C, strain dcc1, stronger effect = lower value 0.997 | locus YCL029C, strain bik1, stronger effect = lower value 0.939 | locus YCL061C, strain MRC1, stronger effect = lower value 1 | locus YCL069W, strain vba3, stronger effect = lower value 0.993 | locus YCR088W, strain abp1, stronger effect = lower value 0.989 | locus YDL005C, strain med2, stronger effect = lower value 1.02 | locus YDL035C, strain GPR1, stronger effect = lower value 0.93 | locus YDL040C, strain nat1, stronger effect = lower value 0.997 | locus YDL074C, strain BRE1, stronger effect = lower value 0.935 | locus YDL101C, strain DUN1, stronger effect = lower value 0.955 | locus YDL134C, strain PPH21, stronger effect = lower value 0.967 | locus YDL185W, strain tfp1, stronger effect = lower value 0.945 | locus YDR001C, strain nth1, stronger effect = lower value 0.994 | locus YDR069C, strain doa4, stronger effect = lower value 1.01 | locus YDR101C, strain arx1, stronger effect = lower value 0.931 | locus YDR137W, strain rgp1, stronger effect = lower value 1.1 | locus YDR150W, strain NUM1, stronger effect = lower value 0.939 | locus YDR159W, strain sac3, stronger effect = lower value 1.03 | locus YDR162C, strain NBP2, stronger effect = lower value 0.943 | locus YDR195W, strain ref2 1.08 | locus YDR297W, strain sur2, stronger effect = lower value 0.99 | locus YDR318W, strain mcm21, stronger effect = lower value 0.93 | locus YDR334W, strain swr1, stronger effect = lower value 1.01 | locus YDR335W, strain msn5, stronger effect = lower value 0.999 | locus YDR388W, stronger effect = lower value 0.942 | locus YDR392W, strain spt3, stronger effect = lower value 0.967 | locus YEL003W, strain gim4, stronger effect = lower value 0.991 | locus YEL037C, strain rad23, stronger effect = lower value 0.991 | locus YEL061C, strain CIN8 (second series), stronger effect = lower value 1 | locus YEL061C, strain CIN8, stronger effect = lower value 0.946 | locus YER015W, strain faa2, stronger effect = lower value 1 | locus YER016W, strain bim1, stronger effect = lower value 0.99 | locus YER110C, stronger effect = lower value 0.901 | locus YER111C, strain swi4, stronger effect = lower value 1 | locus YER155C, strain BEM2, stronger effect = lower value 0.965 | locus YER167W, strain BCK2, stronger effect = lower value 0.92 | locus YFR010W, strain ubp6, stronger effect = lower value 1.01 | locus YGL086W, strain mad1, stronger effect = lower value 0.942 | locus YGL167C, strain pmr1, stronger effect = lower value 0.99 | locus YGL173C, strain kem1, stronger effect = lower value 0.987 | locus YGL227W, strain vid30, stronger effect = lower value 0.999 | locus YGL240W, strain doc1, stronger effect = lower value 0.929 | locus YGL248W, strain PDE1, stronger effect = lower value 0.959 | locus YGL253W, strain hxk2, stronger effect = lower value 0.992 | locus YGR078C, strain PAC10, stronger effect = lower value 0.938 | locus YGR229C, strain SMI1, stronger effect = lower value 0.919 | locus YHR013C, strain ard1, stronger effect = lower value 1.02 | locus YHR027C, strain rpn1, stronger effect = lower value 0.991 | locus YHR030C, strain SLT2, stronger effect = lower value 0.958 and 0.924 | locus YHR079C, strain IRE1 (second series), stronger effect = lower value 0.939 | locus YHR079C, strain IRE1, stronger effect = lower value 0.956 | locus YHR094C, strain hxt1, stronger effect = lower value 0.96 | locus YHR129C, strain ARP1, stronger effect = lower value 0.971 | locus YHR142W, strain chs7, stronger effect = lower value 0.976 | locus YHR200W, strain rpn10, stronger effect = lower value 0.933 | locus YIL066C, strain RNR3, stronger effect = lower value 0.929 | locus YIL073C, strain SPO22, stronger effect = lower value 0.92 | locus YIL125W, strain kgd1, stronger effect = lower value 0.942 | locus YIR030C, strain dcg1, stronger effect = lower value 0.929 | locus YJL092W, strain hpr5, stronger effect = lower value 0.992 | locus YJL095W, strain BCK1 (second series), stronger effect = lower value 0.99 | locus YJL095W, strain BCK1, stronger effect = lower value 0.922 and 0.939 | locus YJL115W, strain asf1, stronger effect = lower value 1.01 | locus YJL129C, strain trk1, stronger effect = lower value 0.97 | locus YJL134W, strain LCB3, stronger effect = lower value 0.958 | locus YJL154C, strain vps35, stronger effect = lower value 0.992 | locus YJL164C, strain tpk1, stronger effect = lower value 0.992 | locus YJL166W, strain qcr8, stronger effect = lower value 0.989 | locus YJL168C, strain set2, stronger effect = lower value 0.957 | locus YJL187C, strain SWE1 (second series), stronger effect = lower value 0.959 | locus YJL187C, strain SWE1, stronger effect = lower value 0.992 | locus YJR043C, strain POL32, stronger effect = lower value 0.917 | locus YJR066W, strain TOR1, stronger effect = lower value 0.926
active: locus YDL192W, strain arf1, stronger effect = lower value 0.91 | locus YDR502C, strain sam2, stronger effect = lower value 0.908 | locus YER155C, strain BEM2 (second series), stronger effect = lower value 0.843 | locus YGL078C, strain dbp3, stronger effect = lower value 0.921 | locus YGR135W, strain pre9, stronger effect = lower value 0.881 | locus YGR252W, strain gcn5, stronger effect = lower value 0.763
